Bioassay records as filed in PubChem.
Shown are actives, neighbours in structure and some others; about 2.2% of the full set was active somewhere.
Ba/F3 V617F tox – loss of viability in JAK2V617F-driven Ba/F3 cells | Ba/F3 EpoR-JAK2V617F viability, ATP luminescence | inhibition, % at 5.6 µM | 1.1% of 220,000 active | AID 1446;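 active = inhibition above the campaign mean plus 3 SD over all tested compounds, cut at about 24% in these data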;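 note: cytokine-independent growth of Ba/F3 cells driven by EpoR plus mutant JAK2; 0% = DMSO-treated cells and 100% = JAK inhibitor I control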
APP transl inh – APP translation inhibition; SH-SY5Y APP 5'UTR-luciferase reporter, luminescence; inhibition, % at 2 µM; 0.82% of 190,000 active; AID 1285;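 active = inhibition above a set limit, derived from the sample mean plus 3 SD, cut at about 45% in these data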
aSyn UTR inh – MLPCN primary screen, SNCA 5' untranslated region | alpha-synuclein 5'UTR reporter, inhibitor activity | inhibition, % (tested at 7.5 µM) | 0.82% of 300,000 active; in the data active = inhibition above about 60%;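 note: H4 neuroglioblastoma cells stably carrying SNCA 5'UTR luciferase fusion; 0% = DMSO wells and 100% = positive control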
IEC-6 cytotox – IEC-6 cytotoxicity, counter-screen for KLF5 inhibitors; luminescence viability; inhibition, % at 5 µM; 0.78% of 290,000 active; AID 1825;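 note: 0% = plate median of test compound wells and 100% = cytotoxic reference compound wells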
KLF5 inhibitor – kruppel-like factor 5 inhibition; DLD-1 KLF5 promoter-luciferase reporter, luminescence; 0.23% of 290,000 active; inhibition, % at 5 µM;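 active = inhibition above a per-plate limit of that plate's mean compound inhibition plus 3 SD, cut at about 60% in these data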;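 note: 0% = DMSO wells and 100% = LY294002 at 200 µM; higher means less KLF5 promoter-driven luciferase light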
BaF3 parental – counter-screen for JAK2V617F inhibitors: parental Ba/F3 viability inhibitors; CellTiter-Glo ATP luminescence; inhibition, % at 5.6 µM; 1.1% of 220,000 active; AID 1486;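 active = inhibition above a per-campaign cutoff, the mean inhibition of all tested compounds plus 3 SD, cut at about 27% in these data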;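 note: 0% = DMSO wells and 100% = JAK Inhibitor I control wells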
IEC-6 tox confirm – IEC-6 cytotoxicity, confirmation assay. AID 1907. 63% of 1,900 active. shares compounds with IEC-6 cytotox. inhibition, % at 5 µM. IEC-6 rat intestinal epithelial viability, luminescence;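 note: 0% = vehicle and 100% = reference cytotoxic drug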
* hit, by the source's call; ? = inconclusive; . = no result given. Cut-off read from the data, not from the text of the source, unless noted: active = inhibition above about 22%; inactive = the rest.

SMILES	Ba/F3 V617F tox	APP transl inh	aSyn UTR inh	IEC-6 cytotox	KLF5 inhibitor	BaF3 parental	IEC-6 tox confirm
Cc1nc2ccccc2c(=O)n1-c1ccc(Br)cn1	25*	.	-176	22*	-31	51*	-2
CCCCNS(=O)(=O)c1ccc(OCC(=O)N2CCN(Cc3ccc4c(c3)OCO4)CC2)cc1	.	.	8	4	-1	.	.
O=C(Cn1c(NCCCl)nc2ccccc21)c1ccc(Br)cc1	.	.	-29	.	.	.	.
C[C@@]1(CO)[C@H](O)CC[C@@]2(C)[C@H]1CC[C@H]1C[C@@H]3C[C@@]12CC[C@]3(O)CO	99*	83*	73*	87*	23	91*	80*
O=[N+]([O-])NC1=NCCN1Cc1ccc(Cl)nc1	.	.	32	48*	-22	.	4
CCC1(C)CN(S(=O)(=O)OCC(Cl)(Cl)Cl)C(=O)N1 (stereo not drawn)	.	.	4	-7	-19	.	.
COc1cccc(OC)c1C1=NCC(=O)Nc2c1oc1ccc(Br)cc21	75*	93*	?	34*	35	39*	57*
COc1ccc(C2=CC(c3ccc(OC)c(OC)c3)c3c(c4ccccc4oc3=O)O2)cc1OC (stereo not drawn)	0	.	-42	28*	-2	-1	21
Cc1ccc(-c2cc(-c3ccc(C)cc3)[n+](C)o2)cc1	91*	-20	-2	25*	-16	73*	23*
CS(=O)(=O)Nc1ccc(Cc2noc(-c3ccc4[nH]cc(CCN)c4c3)n2)cc1	-1	.	-2	5	-21	-2	.
CCCCCC(=O)N[C@@H](c1ccccc1)[C@@H](O)C(=O)O[C@H]1C[C@@]2(O)[C@@H](OC(=O)c3ccccc3)C3[C@](C)(C(=O)[C@H](O)C(=C1C)C2(C)C)[C@@H](OC1OCC(O)C(O)C1O)C[C@H]1OC[C@@]31OC(C)=O (stereo partly drawn)	.	.	7	68*	17	.	54*
C=CCn1c(O)c(C(CC)=NC(C)c2ccccc2)c(=O)[nH]c1=O (stereo not drawn)	4	2	20	7	-26	6	.
CC[C@@]1(O)C(=O)OCc2c1cc1n(c2=O)Cc2cc3c(NC(=O)CN)cccc3nc2-1	94*	.	71*	41*	20	79*	26*
O=C(Cc1ccccc1)OCCNC(=O)c1cccnc1	2	5	-4	2	-30	4	.
Clc1ccccc1C1=NCc2nncn2-c2sc(Br)cc21	.	.	19	.	.	.	.
COc1ccc(CCNCc2sccc2C)cc1	.	.	-13	-3	-53	.	.
[N-]=[N+]=NCCN1CCC(O)CCC1=O (stereo not drawn)	.	.	2	-5	-23	.	.
CNCCc1c[nH]c2ccccc12	-1	2	-19	5	-22	4	.
CCC(C)NC(=O)CCC(=O)OC1O[C@H]2OC3(C)CC[C@H]4[C@H](C)CCC(C1C)C24OO3 (stereo partly drawn)	.	.	9	35*	84*	.	23*
O=c1[nH]c(=O)n(-c2cccc3ccccc23)c(O)c1/C=N/N1CCCCC1c1cccnc1 (stereo not drawn)	0	-6	-1	-1	-20	6	.
CCCCn1c(O)c(/C(C)=N/NC(=O)Nc2ccccc2)c(=O)[nH]c1=O	-3	.	-99	-3	-152	1	.
C/C=C(\C)C(=O)N[C@@H](c1ccccc1)[C@@H](O)C(=O)O[C@H]1C[C@@]2(O)[C@@H](OC(=O)c3ccccc3)C3[C@](C)(C(=O)[C@H](O)C(=C1C)C2(C)C)[C@@H](O)C[C@H]1OC[C@@]31OC(C)=O (stereo partly drawn)	.	.	98*	89*	50	.	70*
C#CC1(OC(=O)c2ccccc2)CC(C)N(C)CC1C (stereo not drawn)	.	.	2	3	-21	.	.
CC1=CC2/C=C(\C)CCC(O)C(O)/C=C/C(=O)C23C(=O)NC(CC(C)C)C3C1C (stereo not drawn)	89*	45*	56	39*	-11	49*	29*
Cc1ccccc1-n1c(/C=C/c2ccccn2)nc2ccccc2c1=O	2	.	-9	-2	-16	-4	.
COc1ccc(CNCCc2c(C)[nH]c3ccc(OC(F)(F)F)cc23)c(OC)c1	.	.	90*	38*	-12	.	22*
CC[n+]1c(/C=C/C=C/c2ccc(N(C)C)cc2)sc2ccccc21	99*	.	?	37*	23	92*	58*
CCC(Oc1cc(Cl)ccc1Cl)C(=O)N1CCC2(CC1)OCCO2 (stereo not drawn)	.	.	-8	-3	-1	.	.
COc1cc(C)c(CNCCc2c[nH]c3ccccc23)cc1C	.	.	48	24*	-4	.	0
